TEAD-YAP inh: TEAD-YAP interaction inhibition, primary screen, TEAD-YAP interaction inhibitor project, luminescence, HEK-TIYL cells; TEAD-Gal4/YAP UAS-luciferase luminescence; inhibition, % at 9.12 µM; hit rate 1.4% among 640,000; AID 1259422, 2018; in the data active = inhibition above about 32%;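 note: 0% = median of test compound wells and 100% = reference inhibitor wells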
MITF inh: MITF inhibitors, primary screen, biochemical, AlphaScreen, human | Microphthalmia-associated transcription factor (Homo sapiens), O75030 | AlphaScreen MITF homodimerization, bead proximity signal | inhibition, % at 2.6 µM | hit rate 0.91% among 650,000 | AID 1259374, 2018; in the data active = inhibition above about 50%;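 note: 0% = vehicle wells with protein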
FBW7 activator: FBW7 E3 ligase activators, primary screen, biochemical, AlphaScreen, human. normalized activity (activation), % at 26.1 µM. AID 1259310, 2017. F-box/WD repeat-containing protein 7 (Homo sapiens), Q969H0. AlphaScreen FBW7–phospho-cyclin E peptide binding, activator screen. hit rate 0.13% among 650,000; in the data active = normalized activity above about 1.9%;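 note: purified mutant Fbw7 with reduced substrate affinity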
GPR151 activ: activators of human GPR151, primary screen, cell-based, PathHunter beta-arrestin, luminescence; G-protein coupled receptor 151 (Homo sapiens), Q8TDV0; PathHunter beta-arrestin GPR151 cells; activation, % at 11.2 µM; hit rate 1% among 650,000; in the data active = activation above about 4.9%;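 note: 0% = median of compound wells and 100% = cells with positive control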
Target sequence (Q8TDV0 whole entry, looked up): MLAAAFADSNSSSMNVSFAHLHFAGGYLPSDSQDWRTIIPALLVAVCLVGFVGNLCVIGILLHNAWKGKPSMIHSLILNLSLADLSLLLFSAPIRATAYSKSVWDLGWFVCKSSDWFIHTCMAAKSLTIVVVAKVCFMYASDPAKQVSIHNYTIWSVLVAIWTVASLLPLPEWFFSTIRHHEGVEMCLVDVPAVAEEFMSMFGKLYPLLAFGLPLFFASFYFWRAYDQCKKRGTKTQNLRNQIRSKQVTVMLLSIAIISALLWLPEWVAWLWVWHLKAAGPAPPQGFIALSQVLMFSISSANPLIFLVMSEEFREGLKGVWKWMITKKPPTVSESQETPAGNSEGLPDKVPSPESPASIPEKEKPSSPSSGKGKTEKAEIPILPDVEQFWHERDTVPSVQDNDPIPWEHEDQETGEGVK
MITF inh conf: MITF inhibitors, retest of hits, confirmation, biochemical, AlphaScreen, triplicate; shares compounds with MITF inh; AlphaScreen MITF homodimerization, biotin/His-MITF beads; inhibition, % at 2.6 µM; hit rate 16% among 4,700; AID 1259372, 2018;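 active = inhibition above a cutoff derived from the DMSO control wells, cut at about 28% in these data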;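 note: 0% = MITF dimer wells with DMSO only; inhibitors lower the bead chemiluminescence by keeping MITF from dimerizing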
AlphaScreen DR: AlphaScreen optical interference compounds, dose response, counter-screen, biochemical, HTS | shares compounds with MITF inh | AlphaScreen optical interference counterscreen, cell-free | IC50, µM | hit rate 6% among 480 | AID 1259373, 2018; call rule not given here
AlphaScreen intf2: AlphaScreen optical interference compounds, counter-screen for MITF inhibitor project, biochemical, triplicate; shares compounds with MITF inh; LysRS AlphaScreen counterscreen, signal interference; inhibition, % at 2.6 µM; hit rate 7.6% among 4,700; AID 1259376, 2018;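 active = inhibition above a cutoff derived from the DMSO control wells, cut at about 30% in these data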
Starred values were filed as active, the others as inactive; / = no result shown. Shown are actives, neighbours in structure and some others; about 3.5% of the full set was active somewhere.

SMILES | TEAD-YAP inh | MITF inh | FBW7 activator | GPR151 activ | MITF inh conf | AlphaScreen intf2 | others
CCCCOc1ccc(/C=C2\N=C(c3ccccc3)NC2=O)cc1 | -2 | -4 | 0 | 1 | / | /
O=C1CC(N2CCN(CC3CCCO3)CC2)C(=O)N1Cc1ccccc1 (stereo not given) | 4 | 75* | 0 | 1 | 11 | 18
O=C(c1cccnc1)N1CCN(Cc2cccc3ccccc23)CC1 | -4 | 51* | -1 | 0 | -12 | -8
CCc1ccc(CN(C)CCc2ccccn2)cc1 | -7 | 89* | 1 | -1 | -6 | 2
Cc1ccc([N+](=O)[O-])cc1S(=O)(=O)Nc1ccc(Nc2ncccc2[N+](=O)[O-])cc1 | -8 | 97* | 0 | 1 | 97* | -6 | AlphaScreen DR=>6.6
O=C(Nc1ccc(F)c(Cl)c1)c1ccc(Cl)c([N+](=O)[O-])c1 | 2 | 3 | 0 | 1 | / | /
COc1ccc([N+](=O)[O-])cc1NC(=O)C1(c2ccc(OC)c(OC)c2)CCCC1 | -8 | 53* | 0 | 0 | -14 | -7
O=C(NCc1cccnc1)c1cc2ccccc2o1 | -14 | 52* | 0 | 1 | -5 | -2
O=C(NCc1ccccc1)c1cc2nc(-c3ccccc3)cc(-c3ccccc3)n2n1 | -5 | -17 | 0 | 1 | / | /
Cc1cc(C)n2nc(N)nc2n1 | 3 | 8 | 0 | 0 | / | /
CCOCCCNC(=O)CS(=O)Cc1nc(-c2ccc(Cl)cc2)oc1C (stereo not given) | 6 | 15 | 1 | 0 | / | /
COc1ccc(CN2CCN(C3CCCC3)CC2)c(OC)c1 | -6 | 66* | 0 | -1 | 15 | 10
CCN(CC)CCCNCC(=O)Nc1ccc(C)c(Br)c1 | -9 | 11 | 0 | -1 | / | /
CCOC(=O)C1CCN(C(=O)/C=C/c2ccc(F)cc2)CC1 | -36 | 71* | 0 | 0 | 1 | -2
Cc1cc(=O)[nH]c(SCc2cn3ccccc3n2)n1 | -8 | -4 | 0 | -1 | / | /
O=C(NC1CCN(Cc2ccccc2)CC1)c1ccc2nc(-c3cccs3)sc2c1 | -1 | 52* | 0 | 1 | 60* | 1 | AlphaScreen DR=>6.4
c1ccc(-c2ccc(OCCCCn3cncn3)cc2)cc1 | -51 | 55* | 0 | 1 | 37* | 7 | AlphaScreen DR=>6.5
CCN(CCN(C)C)Cc1ccc(Cl)cc1Cl | -6 | 56* | 0 | 0 | -5 | -5
Clc1ccc(OCCOCCn2cncn2)cc1Cl | -3 | 80* | 0 | -2 | 8 | 21
Cc1cc(O)c(C=O)c2c1C(=O)Oc1c(C)c(O)c3c(c1O2)C(O)OC3=O (stereo not given) | -6 | 25 | 0 | 0 | / | /
CCN(CC)CCN1CCN(c2ccnc3c(-c4ccco4)cnn23)CC1 | -15 | 55* | -2 | 2 | 8 | 13
CC(C(=O)NC12CC3CC(CC(C3)C1)C2)N(C)CCOc1ccccc1 (stereo not given) | 2 | 51* | 0 | -2 | 5 | 15
CCOC(=O)c1ccc(N2C(=O)C(Cl)=C(Nc3ccccc3C(=O)O)C2=O)cc1 | 23 | 56* | 1 | -2 | -8 | 3
c1cc2c(cc1CN1CCN(c3nc(NC4CC4)c4ncn(C5CCCCC5)c4n3)CC1)OCO2 | 3 | 14 | 0 | 0 | / | /
COCC(=O)Nc1nnc(SCC(=O)Nc2ccccc2Br)s1 | -7 | 12 | 0 | -1 | / | /
SMILES | TEAD-YAP inh | MITF inh | FBW7 activator | GPR151 activ | MITF inh conf | AlphaScreen intf2 | others
COc1ccc(OC)c(CN2CCC(C(=O)NC(C)c3ccccc3)CC2)c1 (stereo not given) | -5 | 52* | 0 | -1 | 8 | 21
O=c1oc2ccccc2c(O)c1NS(=O)(=O)c1ccc(C2CCCCC2)cc1 | 5 | -7 | 0 | -1 | / | /
CCOC(=O)C1=C(c2ccccc2)N=c2s/c(=C\c3ccc(N(CC)CC)cc3OC)c(=O)n2C1c1cc(C(C)C)c(OC)cc1C (stereo not given) | -2 | 1 | 1 | -1 | / | /
CC(C)(S)C(=O)N[C@@H](CS)C(=O)O | -2 | -9 | 0 | -2 | / | /
COc1cc(C(=O)OCC(=O)NC(C)C)c([N+](=O)[O-])cc1OC | 6 | 9 | 0 | -2 | / | /
Cc1cc(N2C(=O)CSC23C(=O)Nc2ccccc23)ccc1Br (stereo not given) | 2 | 7 | -1 | 0 | / | /
Cc1cc(C)nc(SCc2ccc(C#N)cc2Cl)n1 | -6 | 11 | 0 | 1 | / | /
CC(C)(C)n1nnnc1C(c1cccs1)N1CCN(Cc2ccc3c(c2)OCO3)CC1 (stereo not given) | 4 | 78* | 0 | -1 | 15 | 17
CC1CCCC(C)N1C(=O)c1cc2n(n1)C(C(F)(F)F)CC(c1ccc(Cl)c(Cl)c1)N2 (stereo not given) | -3 | 59* | 0 | -1 | -10 | -7
Cc1sc2c3c(ccc2[n+]1CCCS(=O)(=O)O)CCCC3 | 0 | 5 | 0 | 0 | / | /
COc1cc(C(=O)Oc2ccc([N+](=O)[O-])c3cccnc23)cc(OC)c1OC | 6 | 15 | 0 | 1 | / | /
Brc1cccc(OCCn2ccnc2)c1 | 9 | 52* | 0 | -1 | -2 | 7
Cn1cnc(-c2ccnc(Nc3ccc(N4CCOCC4)cc3)c2)n1 | 15 | 2 | 0 | 0 | / | /
CCSCCOC(=O)C1=C(C)NC2=C(C(=O)CCC2)C1c1ccc2c(c1)c1ccccc1n2CC (stereo not given) | 2 | 0 | 0 | 0 | / | /
Cc1cc(C)cc(NS(=O)(=O)c2ccc3c(c2)OCCCO3)c1 | 4 | 0 | 0 | 2 | / | /
CC(O)CNCCCCOc1ccc2ccccc2c1Br (stereo not given) | 3 | 71* | 0 | 1 | 53* | 40*
COc1ccc(/C=C2/SC(=Nc3ccc(O)cc3)NC2=O)c(OC)c1OC | 0 | 0 | 0 | 2 | / | /
CN1CCCN(Cc2ccc3c(c2)OCO3)CC1 | -4 | 52* | 0 | 3 | 2 | 1
CN(C)CCOc1ccccc1-c1ccccc1 | 3 | 61* | 0 | 1 | -1 | 14
CCN1CCN(CCCOc2ccc(C)cc2Br)CC1 | 0 | 63* | 0 | -1 | 14 | 11
COc1ccc(C(=S)N2CCCCC2)cc1OC(=O)CCc1ccccc1 | 4 | 61* | 0 | 1 | 10 | 15
COc1cc(OC)cc(C(=O)N2CCN(Cc3ccccn3)CC2)c1 | -6 | 57* | 0 | -1 | 15 | 18
CC(c1ccccc1)C(CC(=O)Nc1nccs1)C(=O)Nc1nccs1 (stereo not given) | -6 | -6 | 0 | -1 | / | /
O=C(CN1CCCN(CC(=O)NCc2ccccc2)CC1)NCc1ccccc1 | -9 | 93* | 0 | 0 | 4 | -2
N#Cc1ccc(C(=O)NNc2c(F)c(F)cc(F)c2F)cc1 | -3 | -11 | 0 | 2 | / | /
